Screens as filed in PubChem BioAssay.
D2 PAM-1: positive allosteric modulators of human D2 dopamine receptor. potentiation, % (concentration not given with the values). 360,000 compounds, 0.23% hits. DiscoveRx D2 beta-arrestin cells, luminescence, 90 min; 100% = 57 uM dopamine signal. P14416; in the data active = potentiation above about 50%
Target sequence (P14416 whole entry, looked up): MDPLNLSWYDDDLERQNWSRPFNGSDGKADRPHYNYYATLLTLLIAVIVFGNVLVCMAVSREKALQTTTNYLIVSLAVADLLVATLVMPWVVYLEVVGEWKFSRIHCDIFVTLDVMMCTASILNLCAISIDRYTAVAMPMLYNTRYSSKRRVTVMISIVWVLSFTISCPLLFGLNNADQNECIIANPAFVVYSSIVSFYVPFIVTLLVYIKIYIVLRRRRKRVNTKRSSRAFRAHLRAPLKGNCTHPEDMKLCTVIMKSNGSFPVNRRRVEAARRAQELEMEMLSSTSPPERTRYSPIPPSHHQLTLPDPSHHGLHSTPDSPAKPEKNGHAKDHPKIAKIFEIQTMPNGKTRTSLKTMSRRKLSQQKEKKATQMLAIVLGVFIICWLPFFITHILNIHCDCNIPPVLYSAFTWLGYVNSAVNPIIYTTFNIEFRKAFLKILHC
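PathHunter beta-arrestin assay in DiscoveRx D2 cells. Compounds were added with an EC20 of dopamine (50 nM final) for 90 min at 37 deg C. Luminescence was read 1 h after detection reagent, with 57 uM dopamine as the EC100 control.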
D2 antagonist: antagonists of human D2 dopamine receptor | inhibition, % at 10 µM | AID 485344 | 340,000 compounds, 2% hits | P14416 | HEK293 TREx D2 cells, calcium flux, dopamine EC80; in the data active = inhibition above about 30%; inactive = below that, where a call was filed
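Overnight-induced (tetracycline, 30 C) HEK293 T-REx cells carrying force-coupled D2 receive a no-wash calcium dye, then compound, then EC80 dopamine at 180 s; signals are read kinetically throughout.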
D2 PAM-2: positively modulates the human D2 dopamine receptor allosterically; P14416; HEK293 T-REx D2, calcium flux, EC20 dopamine potentiation; potentiation, % at 10 µM; 340,000 compounds, 0.34% hits;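 active = potentiation over 3 SD above the plate norm, cut at about 30% in these data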
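Potentiation of an EC20 dopamine calcium response measured kinetically over 180 s, after a preceding 180 s compound-only read flagging agonists. Cells: inducible Hek293 Trex D2 line, 4000/well, cultured overnight at 30 C before dye loading.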
D2 ag-1: human D2 receptor agonism in beta-arrestin assay | DiscoveRx PathHunter D2 beta-arrestin, luminescence, 90 min; 100% = 57 uM dopamine signal | activation, % (test concentration not listed) | 360,000 compounds, 0.084% hits | AID 624465 | P14416; in the data active = activation above about 40%
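DiscoveRx PathHunter D2 beta-arrestin cells (2,100/well) attached overnight, then compound-stimulated 90 min at 37 C in HBSS/10 mM HEPES/0.1% Tween-20 buffer; beta-galactosidase complementation read by luminescence after 1 h at ambient temperature. Dopamine 57 uM final (EC100) as control.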
D2 ag-2: D2 dopamine receptor (human) agonism | 340,000 compounds, 0.53% hits | HEK293 T-REx D2 cells, calcium flux agonist mode | AID 485358 | P14416 | activation, % at 2 µM;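 active = activation over 3 SD above normal in the single-dose calcium agonist read, cut at about 30% in these data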
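Tetracycline-induced HEK293 Trex cells with D2 receptor force-coupled to calcium signaling, plated overnight at 30 C and loaded with no-wash calcium dye. Calcium flux read kinetically for 180 s after compound addition; responses flag agonists.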
Each line names hits and unclear results; the compound was inactive in the other large screens. Sampled rows, rich in hits. Any-hit rate of the full collection: about 2.4%.

COc1cc(C#Cc2c(-c3cncn3C)n(C)c3ccc(-c4cnc(N5CCOCC5)nc4)cc23)cc(OC)c1	none (no result: D2 antagonist, D2 PAM-2, D2 ag-2)
Cc1nn(-c2ccccc2)c2c1cc1c(=O)[nH]c(=O)nc-1n2-c1cccc(Cl)c1	none (no result: D2 PAM-1, D2 antagonist, D2 ag-1)
Cc1cccc(NC(=O)c2ccc(F)c(S(=O)(=O)NCc3ccco3)c2)c1	D2 antagonist 33
CC(=O)Nc1ccc(NC(=O)CSc2ccc3nnc(CCNC(=O)c4ccccc4)n3n2)cc1	none
CCCCNC(=S)N(C)/N=C/c1c(F)cccc1F	none
Cc1ccc(CN(C(=O)COc2c(C)cccc2C)C2CCS(=O)(=O)C2)o1 (stereo not drawn)	none (no result: D2 PAM-1, D2 antagonist, D2 ag-1)
CN1C(=O)C2(C(C#N)=C(N)N(c3cc(Cl)cc(Cl)c3)C3=C2C(=O)CC(C)(C)C3)c2ccccc21 (stereo not drawn)	D2 antagonist 33.1
CC(=O)c1cccc(NS(=O)(=O)c2ccc(N/C=C/C(=O)c3ccc(F)cc3)cc2)c1	none (no result: D2 antagonist, D2 PAM-2, D2 ag-2)
CC(CCc1ccccc1)NC(=O)c1ccccc1C(=O)O (stereo not drawn)	D2 ag-2 30
N=c1oc2ccc(Br)cc2cc1C(=O)NCc1ccc(F)cc1	none
Cc1ccc(NS(=O)(=O)c2ccc3c(c2)CCC(=O)N3)cc1	D2 antagonist 64.5
Cc1cc2c(cc1S(=O)(=O)N1CCN(c3cccc(C)c3C)CC1)OCC(=O)N2	D2 antagonist 50
Cc1ccccc1NS(=O)(=O)c1ccc2[nH]cc(C(=O)NCCc3ccccc3)c(=O)c2c1	none (no result: D2 PAM-1, D2 antagonist, D2 ag-1)
Cc1ccc(CSCCNC(=O)CSCc2ccc([N+](=O)[O-])cc2)cc1	D2 antagonist 32
CN1CCC(OC(c2ccccc2)c2ccccc2)CC1	none
CN(C)S(=O)(=O)N1CCCN(S(=O)(=O)N(C)C)CC1	D2 PAM-2 42.0
CCOc1cccc(N2CCN(CCNC(=O)Nc3ccc(C)cc3)CC2)c1C	D2 antagonist 44
CCc1ccc2nc(N(CCCN(C)C)C(=O)c3ccc(S(=O)(=O)N4CCCc5ccccc54)cc3)sc2c1	none
O=C(Nc1nc2ccccc2n1CCN1CCCC1)C1CCCCC1	none
COc1ccc(NS(=O)(=O)c2cccc(C(=O)NCC(c3ccco3)N(C)C)c2)cc1 (stereo not drawn)	D2 antagonist 36.5
CC(C)COc1ccccc1C(=O)NC(CO)C(=O)O (stereo not drawn)	D2 antagonist 43
CC(C)(C)CN1CCC(Oc2cccc(C(=O)N3CCNC(=O)C3(C)C)c2)CC1	D2 antagonist 32
CSc1cccc(CN2CCN(Cc3ccccc3)C(CCO)C2)c1 (stereo not drawn)	D2 antagonist 38.9
COc1ccc(-c2cc(C(=O)Nc3cccc(O)c3)on2)cc1OC	none (no result: D2 PAM-1, D2 antagonist, D2 ag-1)
O=C(CC1SC(N2CCCC2)=NC1=O)Nc1ccc(C(=O)NCc2ccccc2F)cc1 (stereo not drawn)	none (no result: D2 antagonist, D2 PAM-2, D2 ag-2)
CCOc1ccccc1NC(=O)NNS(=O)(=O)c1ccc([N+](=O)[O-])cc1	none
O=C(NCc1cccnc1)c1cn(-c2ccccc2)nc1-c1ccccc1	D2 antagonist 44
CCOC(=O)Nc1ccc2c(c1)Nc1ccccc1S2	D2 PAM-1 63
CC(C)(Oc1ccc(Cl)cc1)C(=O)NC1CCN(Cc2ccccc2)CC1	D2 antagonist 71.8
O=C(c1ccco1)N1CCN(CCOc2ccc(F)cc2)CC1	none
FC(F)(F)c1nnc2ccc(NCc3cccnc3)nn12	none
CCOC(=O)N1CCN(C(=O)c2ccc3nc(N4CCCCC4)sc3c2)CC1	none
Cc1cc2oc(=O)cc(CN3CCN(S(=O)(=O)/C=C/c4ccccc4)CC3)c2cc1C	D2 ag-2 36
CN1\C(=C/C=C/C=C/C=[N+](C)C)C(C)(C)c2ccccc21	D2 antagonist 63, D2 ag-2 47
Clc1ccc(-c2ccc(CN3CCCCC3)o2)cc1	D2 antagonist 78
COC(=O)c1cc(COC(=O)CNC(=O)c2ccc(Br)cc2)oc1C	none (no result: D2 antagonist, D2 PAM-2, D2 ag-2)
CC[n+]1c(/C=C/N(C)c2ccccc2)oc2ccc(Cl)cc21	D2 PAM-1 58.7, D2 ag-1 inconclusive
CCn1cc(C(=O)OCC(=O)c2cc(C)n(-c3cccc(C(F)(F)F)c3)c2C)c(=O)c2ccc(C)nc21	D2 PAM-2 30.8
CC(=O)Nc1ccc(N2Cc3ccccc3C2)cc1	D2 PAM-1 52
OC(CCN1CCCCC1)(c1ccccc1)C1CCCCC1 (stereo not drawn)	D2 antagonist 46
Cc1nc(/N=C(\N)NC(=O)c2ccccc2)nc2ccccc12	none
O=c1cc(CN2CCCCCC2)nc2sccn12	none
Cc1ccnc(NC(NC(=O)C(C)C)(C(F)(F)F)C(F)(F)F)c1	D2 antagonist 32
Cc1noc(C)c1COc1ccc(C(=O)OC(C)C(=O)Nc2ccc(N3CCOCC3)cc2)cc1 (stereo not drawn)	D2 antagonist 44.7
Cc1cn2c(=O)cc(COc3cccc(NC(=O)c4ccc(C(C)(C)C)cc4)c3)nc2s1	none (no result: D2 PAM-1, D2 antagonist, D2 ag-1)
Cc1cccc(N2CCN(C(=O)CCS(=O)(=O)c3ccc4c(c3)CC(=O)N4C)CC2C)c1 (stereo not drawn)	none (no result: D2 PAM-1, D2 antagonist, D2 ag-1, D2 ag-2)
CC(O)C(O)C(O)C(O)C1NCCS1 (stereo not drawn)	D2 antagonist 79
OCCNCc1cc(Br)ccc1OCc1ccccc1Cl	D2 antagonist 42
CCOC(=O)N1N=C(CC)CC1(O)C(F)(F)F (stereo not drawn)	D2 PAM-2 38
O=C(COc1ccc(Cl)cc1Cl)NC(=O)N1CCCCC1	D2 antagonist 32
O=S(=O)(c1ccccc1)N1CCN(S(=O)(=O)N2CCCCC2)CC1	D2 antagonist 38
COc1cccc(C(NC(C)=O)c2nc(-c3ccccc3C)cs2)c1 (stereo not drawn)	D2 ag-1 77.5 (no result: D2 antagonist, D2 PAM-2, D2 ag-2)
O=C(NCc1ccco1)c1cccc(C(F)(F)F)c1	none
CN1CCN(C2=Cc3ccccc3Sc3cc(F)c(Cl)cc32)CC1	D2 antagonist 73.5
COc1ccc(COCC(O)CN2CCCCC2)cc1OC (stereo not drawn)	none
COc1ccccc1NC(=O)N1c2ccccc2Sc2ccccc21	none (no result: D2 PAM-1, D2 antagonist, D2 ag-1)
COc1ccc(NC(=O)C2(C)CCN2Cc2csc3ccccc23)cc1OC (stereo not drawn)	none (no result: D2 antagonist, D2 PAM-2, D2 ag-2)
O=C(CC1Nc2ccccc2NC1=O)NC1CCCCC1 (stereo not drawn)	none
Cc1cc(C(=O)NNC(=S)NC(C)c2ccccc2)c2ccccc2n1 (stereo not drawn)	D2 antagonist 45.0
COc1ccc(S(=O)(=O)/N=C2/C=CC(=O)C(C)=C2C)cc1	none
Cn1ncc(Cl)c1C(=O)N1CCN(S(=O)(=O)c2ccc(Cl)s2)CC1	none
Fc1ccc(CSc2ncnc3c2oc2ccccc23)cc1	none
O=C(c1cccs1)N1CCN(c2ncccn2)CC1	none
CCCn1c(N)c(C(=O)CSc2nnc(-c3c[nH]c4ccccc34)n2C2CC2)c(=O)[nH]c1=O	none (no result: D2 antagonist, D2 PAM-2, D2 ag-2)
COc1ccc(C(=O)Nc2ccc(C(F)(F)F)n(C)c2=O)cc1	none
Clc1cccc(-c2cc3nc4c(c(N5CCN(c6cnccn6)CC5)n3n2)CCCC4)c1	D2 antagonist 41
S=C(Nc1cccc(Cl)c1Cl)NC1CCN(Cc2ccccc2)CC1	D2 antagonist 71.1
